Among the data in PubChem BioAssay AID651946 (Broad Institute, 2012) are outcome values, retold here.

Results with a measured potency or affinity are listed apart. Calls of active or inactive are those of the source.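 The calls were made as follows: active = toxic compound whose fitted half-effect dose of signal loss is at most twice its top tested dose; inconclusive = flat fit losing 30 to 70% signal, or poor fit; inactive = the rest.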

This assay can be described thus: HeLa cell viability loss – plate reader, dry powder, cytotoxicity control, dose response (AID 651946). To be noted: ATP luminescence (CellTiter-Glo), 48 h; series mostly up to 26 µM. A general note: ATP-based viability assays read luminescence as a measure of living cells.
In the case of `c1ccc(-c2nnc(SCCN3CCN(c4ccccc4)CC3)o2)cc1`, the call was inactive.

On to `N#Cc1cccc(-c2nnc(SCc3ccccc3)o2)c1`, for which the call was inactive.

With `c1ccc(CSc2nnc(-c3cc4ccccc4o3)o2)cc1`, the molecule was classed as inactive.

`c1ccc(-c2nnc(SCCC3OCCCO3)o2)cc1`: the call was inactive.

Consider `Clc1ccccc1CSc1nnc(-c2ccccc2)o1`, for which the molecule was classed as inactive.

Turning to `c1ccc(Cn2cc(CSc3nnc(C4CCCC4)o3)nn2)cc1`, the call was inactive.

As to `FC(F)(F)c1ccccc1CSc1nnc(-c2ccccc2)o1`, the molecule was classed as inactive.

In the case of `c1ccc(CSc2ncc(-c3ccccc3)o2)cc1`, the molecule was classed as inactive.

In the case of `Cc1ccc(-c2nnc(SCc3ccccn3)o2)cc1`, the molecule was called inactive.

As for `c1ccc(-c2nnc(SCc3ccncc3)o2)cc1`, the molecule was called inactive.

As to `c1ccc(CNCCSc2nnc(-c3ccccc3)o2)cc1`, the molecule was classed as inactive.

Take `FC(F)(F)c1ccc(CSc2nnc(-c3ccccc3)o2)cc1`: the molecule was called inactive.

As for `FC(F)(F)Oc1ccc(-c2nnc(SCc3ccccc3)o2)cc1`, the outcome was inactive.

Turning to `c1ccc(CSc2nnc(-c3cscn3)o2)cc1`, the result was inactive.

As to `Fc1ccc(-c2nnc(SCc3cn(-c4ccccc4)nn3)o2)cc1`, the molecule was classed as inactive.

`c1ccc(CCc2nnc(SCc3ccccc3)o2)cc1`: the molecule was called inactive.

With `Brc1cccc(-c2nnc(SCc3ccccn3)o2)c1`, the molecule was called inactive.

On to `Fc1ccc(Cn2cc(CSc3nnc(-c4ccc(F)cc4)o3)nn2)cc1`, for which the outcome was inactive.

Take `Cc1ccccc1CSc1nnc(-c2ccccc2)o1`: the molecule was called inactive.

For `FC(F)(F)c1ccccc1-c1nnc(SCc2ccccc2)o1`, the molecule was classed as inactive.

Consider `CC1(O)CN(CCSc2nnc(-c3ccccc3)o2)C1`, for which the molecule was called inactive.

Take `CS(=O)(=O)c1ccccc1CSc1nnc(-c2ccccc2)o1`: the call was inactive.

Consider `COc1ccc(CSc2nnc(-c3ccc(Cl)cc3)o2)nc1`, for which the result was inactive.

In the case of `CSc1nnc(-c2ccccc2)o1`, the molecule was called inactive.

In the case of `COc1cccc(CSc2nnc(-c3ccccc3)o2)c1`, the outcome was inactive.

For the molecule `Fc1ccc(Cn2cc(CSc3nnc(C4CCCC4)o3)nn2)cc1`, the call was inactive.

Take `FC(F)(F)Oc1cccc(CSc2nnc(-c3ccccc3)o2)c1`: the result was inactive.

As for `Fc1ccc(CSc2nnc(-c3cccnc3)o2)cc1`, the result was inactive.

With `O=C(Cc1ccccc1)C(C(=O)c1nnc(-c2ccccc2)o1)c1ccccc1` (stereo unspecified), the molecule was called inactive.

In the case of `c1ccc(CSc2nnc(-c3ccc(-c4ccccc4)cc3)o2)cc1`, the molecule was classed as inactive.

For `CC(C)c1nnc(SCc2ccccc2)o1`, the molecule was called inactive.

In the case of `c1ccc(-c2nnc(SCC3CC3)o2)cc1`, the molecule was called inactive.

With `CS(=O)(=O)c1ccc(CSc2nnc(-c3ccccc3)o2)cc1`, the call was inactive.

`FC(F)(F)CNCCSc1nnc(-c2ccccc2)o1`: the molecule was classed as inactive.

On to `CN(Cc1ccccc1)c1nnc(-c2ccccc2)o1`, for which the molecule was classed as inactive.

For `Fc1cccc(-c2nnc(SCc3ccccn3)o2)c1`, the result was inactive.
